Laboratory results reported in the supplement of paper PMC6555819.

test system: VDR:RXRa (NR concentration 270 nM, RXRa partner concentration 90 nM); test: PBM binding z-score (relative to random genomic background probes); higher = stronger binding; sequences stand for … in GC…GCGATTGACAGCGTAGAATGAAGG
Description: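 Protein-binding microarray (Agilent 4x180K custom design, double-stranded 60-nt probes: 5' GC cap, 34-nt variable region, 24-nt constant primer region; full probe sequence given). Purified or IVT nuclear receptor:RXRα heterodimers (3:1 NR:RXRα, mostly 270:90 nM) or homodimers were incubated for 1 h in PBS with 2% milk and no ligand, then detected with Alexa488 antibodies. Fluorescence from o1-orientation probes (~5 replicates averaged) was converted to z-scores against 500 random hg19 background probes. Variable regions are seed direct-repeat (DR0–DR5) sites, all their single-nucleotide variants and half-site ablations.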

| Sequence | PBM binding z-score |
| --- | --- |
| ATATGTAGGTTATCGGGTCAGTCAGTTTGCGCAT | 4.27 |
| TGGAGTAGGTTACCAATGGGGCATTCAGCTTTCT | 0.293 |
| CCGAGTATGTTATGGGGCATTCAGGCAACGGTGA | -0.0094 |
| ACAGACAGGTGATGAAGGTAATTCAGGCTATCAT | 0.0212 |
| CGAACGAGGGCATGAGTTGATGGCAAATGCCGAT | 1.34 |
| ATCGAAAGGTCGACGAGGTGGGTATACACCGTTT | 4.34 |
| CGTCCAAGGTCAAAGGCCAGTGAAGAGATGACGG | 4.14 |
| GCTATTAGTTGCAAGGGCAACCGAATGATTCTCG | 0.134 |
| CCTTACGGGTCACTGACAGGTAATAGCATTTGGA | 3.17 |
| GATACAGGGTCAGCTAGAGGCCAGACTATGGAAA | 3.23 |
| ATCGAAAAGTCGTGAGGTGAGTATACAGAAAGGC | -0.173 |
| ATATGTAGGTTAAATCCGGGTCATTCAGGCTATG | 4.63 |
| CCAGACAGGTGAGAAGGTAACTCAACCTCGATTA | 0.0485 |
| TCTCTTAGTTGATTAGGGCAACCGAAACAGCGGA | 0.558 |
| TCATATAGGTAAATGCTAGGTGAAAATCCGATCT | 0.793 |
| AATCGGAGGACAAAGGTCAGAGCTACGCCAGTGA | 3.23 |
| CGTCAAAGTTTAAGGTAACGTAACAGAAAGCAGC | 0.3 |
| CGTACTGGGCCACGAAAGGTCATTGATTCAGTGA | 4.47 |
| AGTCCAAGTTCAGGACGAGGTAACGTAAAGCACG | 2.51 |
| TCTTGTAGATCAACAGGAGGTTTAGAAAGATCGA | 0.171 |

| Sequence | PBM binding z-score |
| --- | --- |
| GCATATAGGTAATACCAGGTGAAAGTCCGATTGT | -0.00851 |
| ACTTACGGTTCAACGAGGTTATAGCACGCGTATA | 7.06 |
| CCTACTGAGCCACGAAAGGTCATTGATTCAGTGA | 3.97 |
| AAGACAGGGTCATCGTAGGCCAGAGTACGCACAG | 5.14 |
| CGTCCAAGGTCACAGGTCAGTGAAGAGATGACGG | 4.91 |
| CGAACCAGGTCAGAACAGGACAGTGAAGGATGAT | 1.44 |
| ACAGACAGGTGATGAGGGTAACTCAGGCTATCAT | 0.16 |
| CCGACTGGGGCATCAGGTTACCATAAGCCAGCCC | -0.451 |
| TCTTGTAGATCAGCAGGTTAACAAAGCTGGCCAA | 0.696 |
| CGAACTAGGTCAAGCACAGTGAATCTCCGCACGC | 1.43 |
| CCTAGCAGGCCAGGGTCATTCAAGCATTTCGCTT | 3.48 |
| ATCGAAAGGTCGACGAGGTGATTATACACCGTTT | 5.76 |
| CCTACTGGGCCACGAAGGGTCATTGATTCAGTGA | 3.09 |
| TCTAGCAGGCCAGAGGGTCTCTCAAGAGGTACGG | -0.687 |
| TGGCCTAGGTCAGATCGGGCCAGTATACGCTATA | 0.424 |
| ACAGACAGGTGAGTGAAGGTAAGTCAGCTGGACG | -0.37 |
| TCTTGTAGATCAACAGGAGGATAAGAAAGATCGA | 0.0724 |
| AGCTCTAGGTAACCAAGTTCAGTGAATGCCGAAC | 3.88 |
| GCTGCTAGGTCAACTAATGGTCAGCTAAAGCTCG | 1.35 |
| CCTGCTAGGTCAATGATCAGCTAAAGCAGCTCGC | 0.447 |
